Most compounds without a hit are left out; they make up all but 19% or so of the library.
HT1080 IDH1KD tx – qHTS for induction of synthetic lethality in tumor cells producing 2HG: qHTS for the HT-1080-IDH1KD cell line | actives 2% (n = 360,000) | HT-1080 IDH1 knockdown viability, ATP luminescence, 48 h | Potency, µM (series often up to 46.1 µM), for inactives: at the highest dose activity, negative = toxicity, usual class: cytotoxic | AID 686971, 2013;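 also: potency is read from the fitted curve at half-maximal effect; 0% = DMSO wells and -100% = cell-free medium wells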
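Luminescent ATP read-out (CellTiter-Glo, 10 min at room temperature) after 48 h compound exposure at 37 °C gave viability of IDH1-knockdown HT-1080 cells. Activity was normalised to DMSO and cell-free wells, then fitted as concentration-response curves.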
DT40 TDP1 no CPT – qHTS for Inhibitors of human tyrosyl-DNA phosphodiesterase 1 (TDP1): qHTS in cells in absence of CPT. DT40 Tdp1-/- hTDP1 cells, no CPT, ATP luminescence, 48 h. Potency, µM (top dose mostly 46.2 µM), for inactives: at the highest dose activity change, negative = growth inhibition, most hits filed as inhibitors. actives 15% (n = 420,000); also: potency is read from the fitted curve at half-maximal effect; nearly all actives have a fitted effect of over 55% in size
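Chicken DT40 Tdp1-/- cells complemented with human TDP1, screened without camptothecin (DMSO vehicle only), 400 cells/well. Compounds pin-transferred, cells incubated at 37 °C for at least 48 hr. Growth read as ATP-dependent luminescence (CellTiter-Glo, 30 min at RT).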
HT1080-NT tox – qHTS for induction of synthetic lethality in tumor cells producing 2HG: qHTS for the HT-1080-NT fibrosarcoma cell line. Potency, µM (top dose mostly 46.1 µM), for inactives: at the highest dose activity, negative = less viability, most hits filed as cytotoxic. HT-1080-NT fibrosarcoma viability, CellTiter-Glo ATP luminescence, 48 h. actives 1.6% (n = 360,000);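 also: NT is the 2HG producing partner of a matched IDH1 knockdown line; potency is read from the fitted curve at half-maximal effect; 0% = DMSO-treated cells and -100% = media-only wells without cells; nearly all actives have a fitted effect of over 55% in size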
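HT-1080-NT; 750 cells/well; 5% FBS RPMI; 48 h compound, 37 degrees C; CellTiter-Glo luminescence; curve fitting and curve-class assignment.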
DT40 TDP1 CPT – qHTS for Inhibitors of human tyrosyl-DNA phosphodiesterase 1 (TDP1): qHTS in cells in presence of CPT; Potency, µM (highest dose often 46.2 µM), for inactives: at the highest dose activity change, negative = growth inhibition, usual class: inhibitors; AID 686979, 2013; chicken DT40 Tdp1-/-;hTDP1 cells + 20 nM CPT, ATP luminescence, 48 h; actives 12% (n = 420,000); also: potency is read from the fitted curve at half-maximal effect; nearly all actives have a fitted effect of over 55% in size
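Chicken DT40 Tdp1-/- cells complemented with human TDP1, 400 cells/well, exposed to compounds plus 20 nM camptothecin for at least 48 h at 37 C; viability read as ATP content by CellTiter-Glo luminescence.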
ELG1 DNA repair – qHTS screen for small molecules that inhibit ELG1-dependent DNA repair in human embryonic kidney (HEK293T) cells expressing luciferase-tagged ELG1. HEK293T ELG1-luciferase reporter, luminescence, 16 h; DNA damage induced by 5-fluorouridine. Potency, µM (highest dose often 46.1 µM), inactives show at the top dose activity change, negative = inhibition, usual class: inhibitors. actives 2.3% (n = 330,000); also: potency is read from the fitted curve at half-maximal effect; nearly all actives have a fitted effect of over 55% in size
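HEK293T cells expressing luciferase-tagged ELG1 (2,000/well) received 5-Fluorouridine plus compound or DMSO for 16 hr at 37 °C. Luciferase was read by ONE-Glo luminescence after 30 min at room temperature.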
IL-1B inflam inh – qHTS for Inhibitors of Inflammasome Signaling: IL-1-beta AlphaLISA Primary Screen | THP-1 LPS/ATP IL-1B secretion, AlphaLISA, 16 h; stronger effect = lower value | activity change, % at 57.5 µM | actives 4.7% (n = 360,000) | AID 743279, 2014; in the data active = activity change below about -50%; inconclusive = mostly about -30% to -49%
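Secreted IL-1B measured by AlphaLISA bead assay after 16 h compound exposure of THP-1 cells; compounds (final up to 57.5 uM) added 1 h before LPS (250 ng/mL) and ATP (1.25 mM) stimulation; lower signal means less secretion.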
* marks the source's active call; other numbers are inactive results; ? = inconclusive; nt = no result shown. Unless noted, calls follow the shape of the dose curve; as a rule, active = well fitted curve in the direction sought with a large enough effect; inconclusive = small, poorly fitted or top-dose-only effect, or another doubt; inactive = no such curve, though single readings can be large; an effect the other way counts as inactive or inconclusive. Unless noted, % is scaled to controls: 0 for no effect and ±100 for the full control effect.

SMILES | HT1080 IDH1KD tx | DT40 TDP1 no CPT | HT1080-NT tox | DT40 TDP1 CPT | ELG1 DNA repair | IL-1B inflam inh
COc1ccc(C(=O)Nc2ccc3nc4n(c(=O)c3c2)CCCCC4)cc1OC | 6% | -20% | 13% | -8% | nt | 13
O=C(NCc1cccs1)c1ccc(CSc2nc3ccncc3n2Cc2cccc(F)c2)cc1 | nt | 21µM* | nt | ? | nt | nt
O=C(c1csc2c1CCCC2)N1CCN(c2cccc(C(F)(F)F)c2)CC1 | -21% | 15µM* | -4% | ? | -13% | 4
CCn1c(CN2CCOCC2)nc2cc(NC(=O)c3ccc([N+](=O)[O-])cc3)ccc21 | nt | -24% | nt | -21% | nt | nt
CC(=O)N1CCC(C(=O)OCc2ccccc2F)(c2ccccc2)CC1 | -8% | 21µM* | ? | ? | 8% | 9
CC(C)(C)c1ccc(O)c(N=Cc2cccc([N+](=O)[O-])c2)c1 | 12% | ? | 5% | ? | nt | nt
Cc1c(Cl)ccc2sc(N3CCN(C(=O)C4CC4)CC3)nc12 | nt | 5.8µM* | nt | 12µM* | nt | nt
COCCCNC(=O)CSc1nc2c(sc3ccccc32)c(=O)n1CCc1ccccc1 | nt | -20% | nt | -17% | nt | nt
Cc1cc(NC(=O)c2cccs2)n(-c2nc3ccccc3[nH]2)n1 | ? | 21µM* | ? | ? | -12% | -25
O=C(NNC(=O)c1ccc(F)cc1)c1ccncc1 | 12% | 7% | -2% | 4% | -2% | 7
CCCCCCSc1ccc([C@H]2N[C@@](C)(C(=O)OC)[C@H]3C(=O)N(CC)C(=O)[C@@H]23)cc1 | -11% | 18µM* | -20% | 23µM* | -22% | -26
COc1ccc(CCC(=O)N2c3ccccc3N=C(c3ccc(C(F)(F)F)cc3)C2C(=O)NC2CCCC2)cc1 (stereo not drawn) | -23% | 18µM* | -10% | ? | nt | -5
COc1cccc(CNC(=O)C2CCN(c3nnc(N4CCCC4=O)s3)CC2)c1 | -11% | -7% | -12% | -16% | 9% | -1
COc1ccc(C2NC(=S)N3C(c4ccc(OC)c(OC)c4)NC(=S)N23)cc1OC (stereo not drawn) | nt | 0.0094µM* | nt | 0.006µM* | nt | nt
CC1(C)Cc2nc3oc4c(N(CCO)Cc5ccccc5)ncnc4c3cc2CO1 | -6% | 21µM* | -19% | 21µM* | 18µM* | -19
CCC(COC)NCc1cn(-c2ccc(OC)cc2)nc1-c1cccc(F)c1 (stereo not drawn) | ? | 23µM* | ? | 16µM* | ? | -82*
Cc1cccc(NC(=O)c2cc(N3CCOCC3)nc3ccccc23)c1 | 0% | ? | -1% | 12µM* | ? | -22
CCOC(=O)C1CCCN(Cc2ccc(OC)c(OCc3ccccc3)c2)C1 (stereo not drawn) | -3% | 0% | 0% | -20% | -7% | -3
COCCCN1C(=O)C(=O)/C(=C(/O)c2ccc(S(=O)(=O)N3CCOCC3)cc2)C1c1cccc(Cl)c1 (stereo not drawn) | 3% | -1% | 15% | 10% | ? | 10
COc1ccc(CCN=C(N)C(C)c2ccccc2)cc1OC (stereo not drawn) | 3% | ? | 7% | -17% | -1% | -29
CC(=O)CC1c2cc(F)ccc2C=C(c2ccsc2)N1c1ccc(-c2cccnc2)cc1 (stereo not drawn) | ? | ? | ? | ? | nt | -12
O=C(Nc1c(C(=O)c2ccccc2)oc2ccccc12)c1cc(=O)c2ccccc2o1 | nt | 1% | nt | 15% | nt | nt
COc1ccc(N(C)S(=O)(=O)c2cccc(C(=O)NC3CCC(C)CC3)c2)cc1 (stereo not drawn) | -21% | 16µM* | -11% | ? | ? | ?
COC(=O)C[C@@H]1CC[C@H](NC(=O)Nc2ccc(OC)cc2)[C@@H](CO)O1 | 20% | 8% | 14% | 2% | nt | -57*
COc1ccc(N2C(=O)/C(=C\c3ccco3)N=C2SCC(=O)N(C(C)C)C(C)C)cc1Cl | 4% | 16µM* | 4% | 16µM* | 13µM* | -14
SMILES | HT1080 IDH1KD tx | DT40 TDP1 no CPT | HT1080-NT tox | DT40 TDP1 CPT | ELG1 DNA repair | IL-1B inflam inh
Cc1nn(CC(=O)NCc2ccco2)c(=O)c2cc3ccccc3n12 | nt | -9% | nt | 3% | nt | nt
Cc1cc(C(=O)NCC(c2ccco2)N(C)C)ccc1[N+](=O)[O-] (stereo not drawn) | 11% | 5% | -2% | 12% | 10% | -8
Cc1cccc(CNc2ncncc2-c2ccc(C(=O)N(C)C)cc2)c1 | nt | 3.7µM* | nt | ? | nt | nt
Cc1ccc(Nc2c([N+](=O)[O-])c(=O)oc3ccccc23)cc1 | ? | 12µM* | ? | ? | ? | nt
O=C(Cc1c(F)cccc1Cl)OCC(=O)c1ccc[nH]1 | -4% | -20% | -1% | -12% | ? | -6
Cn1cnc(S(=O)(=O)N2CCCCC2c2cc(C(=O)Nc3cccc4c3CCCC4)no2)c1 (stereo not drawn) | -4% | 13µM* | 1% | 21µM* | nt | 30
O=C(CC1CCCC1)N1CCN(S(=O)(=O)c2c(F)cccc2F)CC1 | 4% | -29% | 4% | 0% | nt | 91
COc1ccc(CCNC(=O)C2(c3cccs3)CCOCC2)cc1 | nt | ? | nt | -25% | nt | nt
COc1ccc(NC(=O)Nc2cc(C)ccc2F)cc1OC | ? | -13% | ? | -2% | ? | -51*
CN1CCN(c2cc(-c3ccccc3Cl)ncn2)CC1 | nt | -5% | nt | -4% | nt | nt
O=C(NC(=S)N1CCN(c2ccc(F)cc2)CC1)c1ccccc1 | -3% | 21µM* | -16% | ? | nt | -9
Cc1cc(N=NC(=O)c2ccccc2O)c2ccccc2c1O | ? | 18µM* | ? | 16µM* | ? | 0
O=C(Nc1ccc(Cl)c(Cl)c1)Nc1cc(C(=O)NC2CC2)ccc1Cl | nt | nt | nt | nt | 26µM* | nt
